We go through 6 molecules from PubChem BioAssay (NCI).

Each structure is given as a SMILES string. Several values for one entry are separate records, joined by “and”; a condition that tells them apart may be missing. Equal entries are not always repeated. About 83,000 compounds went through this panel and 20% of them were active in at least one assay; those are over-represented in the sample as a whole.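 Single-concentration screen, 48 h exposure, 96-well plates. Endpoint: percent growth. Below 10 = active.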 A number with no mark means an inactive call. Activity calls are given as the source filed them.

Some test systems named below: NCI-H23 lung; NCI-H226 lung; NCI-H322M lung; HOP-62 NSCLC; NCI-H460 lung; HOP-92 NSCLC; NCI-H522 lung; A549/ATCC NSCLC; 786-0 renal; COLO 205 colon; DU-145 prostate; K-562 leukemia; MALME-3M melanoma; MDA-MB-231 breast; RXF 393 renal; SF-268 CNS; SF-295 CNS; SF-539 CNS; UACC-257 melanoma; M14 melanoma.
Common to all, as to assay: NCI-60 one-dose screen, 48 h (100 = growth as untreated, 0 = no growth, -100 = all killed)
Common to all, as to conditions: 10 µM unless noted

In the case of `O=c1[nH]c(=O)n(Cl)c(=O)n1Cl`, the growth is 99.2% in the test with NCI-H23 lung; 98.4% and 104% with NCI-H226 lung; 108% and 119% in the test on NCI-H322M lung; 109% and 98.3% in the test with HOP-62 NSCLC; 116% and 109% in the test with NCI-H460 lung; 101% and 91.2% in the test on HOP-92 NSCLC. Besides, the growth with NCI-H522 lung is 101% and 100%; in the test on A549/ATCC NSCLC, 105% and 112%; in the test with 786-0 renal it was 115% and 99.5%; in the test on COLO 205 colon it was 117% and 123%; in the test with DU-145 prostate, 142%; with K-562 leukemia it was 109%. Besides, the growth is 106% and 110% with MALME-3M melanoma; 99.1% and 113% in the test with MDA-MB-231 breast; 114% and 120% with RXF 393 renal; 108% and 136% in the test on SF-268 CNS; 101% and 114% in the test with SF-295 CNS; 106% and 92.5% with SF-539 CNS. In addition, the growth in the test on UACC-257 melanoma was 99.5% and 117%; in the test on M14 melanoma, 103% and 98.4%.

Regarding `O=C1NC(=O)C(=Cc2ccccc2)C(=O)N1`, the growth is 98.5% and 102% in the test with NCI-H23 lung; 96.1% and 101% with NCI-H226 lung; 106% and 105% in the test with NCI-H322M lung; 94.9% and 92.6% in the test on HOP-62 NSCLC; 127% and 105% with NCI-H460 lung; 85.9% and 109% in the test on HOP-92 NSCLC. For the same molecule, the growth in the test on NCI-H522 lung is 96.1% and 94.5%; with A549/ATCC NSCLC, 101% and 91.4%; in the test with 786-0 renal it was 102% and 107%; in the test with COLO 205 colon it was 135% and 109%; in the test on DU-145 prostate it was 103% and 111%; in the test on K-562 leukemia it was 86.2% and 112%. Also, the growth was 96.1% and 109% in the test on MALME-3M melanoma; 96.4% and 110% with MDA-MB-231 breast; 98.5% and 116% with RXF 393 renal; 92.9% and 104% in the test with SF-268 CNS; 107% and 102% in the test with SF-295 CNS; 133% and 101% in the test on SF-539 CNS. The growth is 98.6% in the test with UACC-257 melanoma; 103% and 106% in the test with M14 melanoma.

As for `C/C(=N/OC(=O)N(C)C)c1ccc(Cl)c(Cl)c1`, the growth in the test on NCI-H23 lung is 98.2%; with NCI-H226 lung it was 102%; in the test on NCI-H322M lung, 96.1%; in the test on HOP-62 NSCLC it was 107%; in the test on NCI-H460 lung, 107%; in the test with HOP-92 NSCLC it was 102%. Besides, the growth in the test with NCI-H522 lung is 102%; in the test with A549/ATCC NSCLC, 82.7%; in the test on 786-0 renal, 103%; in the test on COLO 205 colon it was 111%; with DU-145 prostate, 121%; with K-562 leukemia, 120%. Moreover, the growth in the test with MALME-3M melanoma was 115%; in the test with MDA-MB-231 breast, 105%; in the test on RXF 393 renal, 108%; in the test on SF-268 CNS, 105%; in the test with SF-295 CNS, 112%; in the test on SF-539 CNS, 114%. Moreover, the growth in the test with UACC-257 melanoma was 97.4%; in the test with M14 melanoma, 113%.

Consider `CN(C)[C@@H]1C(=O)C(C(N)=O)=C(O)[C@@]2(O)C(=O)C3=C(O)c4c(O)ccc(Cl)c4[C@@](C)(O)[C@H]3C[C@@H]12`, for which the growth was 99.6% and 88.6% with NCI-H23 lung; 93.3% and 95.3% in the test with NCI-H226 lung; 84.8% and 105% in the test with NCI-H322M lung; 90.3% in the test on HOP-62 NSCLC; 88.9% and 101% in the test with NCI-H460 lung; 75.7% and 11.8% in the test on HOP-92 NSCLC. Further, the growth with NCI-H522 lung was 79.4% and 32.7%; with A549/ATCC NSCLC it was 97%; with 786-0 renal it was 91.3% and 71.2%; in the test with COLO 205 colon, 92.8% and 97.8%; in the test with DU-145 prostate it was 103%; with K-562 leukemia, 109% and 93.8%. Moreover, the growth in the test on MALME-3M melanoma is 79.3% and 80.7%; in the test with MDA-MB-231 breast it was 103% and 98%; with RXF 393 renal it was 96.1% and 94.3%; in the test on SF-268 CNS it was 94.8% and 98.9%; with SF-295 CNS, 90.1% and 103%; with SF-539 CNS, 93.3% and 92.1%. The growth with UACC-257 melanoma is 108% and 106%; in the test on M14 melanoma, 79.8% and 92.6%.

Consider `C[C@]12CCc3sc(Nc4ccc(OC(F)(F)F)cc4)nc3C1=CC[C@@H]1[C@@H]2CC[C@]2(C)C(=O)CC[C@@H]12`, for which the growth in the test on NCI-H23 lung is 75.5%; in the test with NCI-H226 lung, 74.9%; in the test on NCI-H322M lung it was 77.3%; in the test on HOP-62 NSCLC, 80%; in the test on NCI-H460 lung, 53.3%; in the test on HOP-92 NSCLC it was 75%. The growth is 89.1% in the test on NCI-H522 lung; 67% in the test on A549/ATCC NSCLC; 30.5% in the test on 786-0 renal; 67.9% with COLO 205 colon; 66.1% in the test on DU-145 prostate; 8.2% (active) in the test with K-562 leukemia. The growth with MALME-3M melanoma was 76.8%; in the test on MDA-MB-231 breast, 73.5%; in the test on RXF 393 renal, -32.2% (active); with SF-268 CNS, 68.6%; with SF-295 CNS, -2.71% (active); in the test on SF-539 CNS, -5.4% (active). Also, the growth was 84% in the test on UACC-257 melanoma and 83.9% in the test with M14 melanoma.

On to `CCOP(=O)(NC)OCC`, for which the growth was 95.6% in the test with NCI-H23 lung; 94.3% with NCI-H226 lung; 122% in the test on NCI-H322M lung; 90.8% with HOP-62 NSCLC; 104% with NCI-H460 lung; 74.5% in the test on HOP-92 NSCLC. The growth is 112% with NCI-H522 lung; 114% in the test with A549/ATCC NSCLC; 92.1% with 786-0 renal; 117% with COLO 205 colon; 112% in the test with DU-145 prostate; 120% with K-562 leukemia. Moreover, the growth in the test on MALME-3M melanoma was 121%; with MDA-MB-231 breast, 104%; in the test with RXF 393 renal it was 118%; with SF-268 CNS, 98.7%; in the test on SF-295 CNS, 129%; in the test on SF-539 CNS it was 101%. Moreover, the growth was 121% with UACC-257 melanoma and 94.8% in the test on M14 melanoma.
